# Screening data from PubChem BioAssay.
# Pf growth 48h – Primary qHTS for delayed death inhibitors of the malarial parasite plastid, 48 hour incubation; P. falciparum luciferase growth in erythrocytes, 48 h; Potency, µM (titrated, usually from 28.7 µM), inactives show at the top dose activity change, negative = inhibition, actives largely listed as inhibitors; hit rate 5.9% among 310,000; active means well fitted inhibition curve with a large enough effect; inconclusive means small, poorly fitted or top-dose-only effect, or another doubt; inactive means no such curve, though single readings can be large or run the other way; further: potency means the concentration at half of the fitted maximal effect; on the % scale 0 is the no-effect control and ±100 the full control effect
#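 Erythrocytes infected with P. falciparum carrying an integrated firefly luciferase reporter (2% hematocrit, 0.1% parasitemia final) were exposed to compounds in RPMI 1640 with 0.5% Albumax at 37 C, 5% CO2. Growth inhibition was scored as reduced luminescence.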
# Shiga inhibitor – A qHTS for Small Molecule Inhibitors of Shiga Toxin | Vero cells, Shiga toxin protein synthesis inhibition reporter | hit rate 9.2% among 290,000 | AID 2315, 2010 | inhibition, % at 38.7 µM; in the data active means inhibition mostly above about 28%, no sharp cut-off; inactive means mostly below about 43%; further: 0% is about no effect
# Cycloheximide cs – Cycloheximide Counterscreen for Small Molecule Inhibitors of Shiga Toxin; cell reporter, cycloheximide protein synthesis inhibition counterscreen; max response, %; hit rate 12% among 300,000; in the data active means max response mostly above about 13%, no sharp cut-off; inactive means mostly below about 14%; further: read at 38.3 µM for the half of the compounds with a filed dose; 0% is about no effect
# Pf growth 96h – Primary qHTS for delayed death inhibitors of the malarial parasite plastid, 96 hour incubation. Potency, µM (series often up to 28.7 µM), inactives show at the highest dose activity change, negative = inhibition, most hits filed as inhibitors. P. falciparum luciferase reporter growth, 96 h. hit rate 6.9% among 320,000; active means well fitted inhibition curve with a large enough effect; inconclusive means small, poorly fitted or top-dose-only effect, or another doubt; inactive means no such curve, though single readings can be large or run the other way; further: potency means the concentration at half of the fitted maximal effect; on the % scale 0 is the no-effect control and ±100 the full control effect
#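 Two parasite generations (96 h, 37 C, 5% CO2) of compound exposure in infected erythrocytes (0.05% parasitemia, 2% hematocrit). Luciferase-reporter P. falciparum; decreased luminescence indicates inhibited growth, aimed at apicoplast-acting delayed death.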
# SARS PLP yeast – qHTS of Yeast-based Assay for SARS-CoV PLP | AID 485353, 2010 | hit rate 0.19% among 330,000 | S. cerevisiae expressing SARS-CoV PLpro, growth rescue | Potency, µM (titrated, usually from 32.9 µM), without a hit: top-dose activity, positive = growth rescue, hits mostly activators; further: potency means the concentration at half of the fitted maximal effect; 0% is about no effect; nearly all actives have a fitted effect of over 55% in size
# NS1 inh – qHTS Assay for Inhibitors of Influenza NS1 Protein Function; Potency, µM (series often up to 46.1 µM), without a hit: at the top dose activity, positive = more growth; hit rate 0.4% among 270,000; AID 2326, 2010; further: potency means the concentration at half of the fitted maximal effect; actives are rising curves; nearly all actives have a fitted effect of over 50% in size
#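 OD600 was taken as the measure of yeast growth restored by compound in an NS1-expressing S. cerevisiae strain. Cells had been washed out of glucose medium and diluted 1:100 into galactose -URA medium, pH 6.0.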
# * = called active by the depositor; ? = inconclusive; . = no result given; [ ] = remark or other dose. Compounds with a hit are over-represented: about 21% of the library has one in this group of screens. Unless noted, the call rests on the fitted dose curve.
SMILES,Pf growth 48h,Shiga inhibitor,Cycloheximide cs,Pf growth 96h,SARS PLP yeast,NS1 inh
CC(Oc1ccc(Cl)cc1Cl)C(=O)NNC(=O)C(=O)N1CCCCC1 (centres undefined),4%,-7,-1,?,11%,-10%
CCOC(=O)CN1N=C(c2ccc(Cl)cc2)CCC1=O,9%,15,12,13µM*,3%,0%
O=c1c(O)c(-c2ccc3c(c2)OCO3)oc2ccccc12,?,22,34*,?,-7%,-9%
CCc1cc(-c2n[nH]c(=S)n2C(C)c2ccccc2)cs1 (centres undefined),9%,4,13,1%[5.75 µM],13%,10%
Cc1nc2c3ccccc3nc(NNC(=O)CCC(=O)NC(C)C)n2n1,32%,-5,-2,6.6µM*,2%,?
Cc1nnsc1C(=O)Nc1ccccc1,-5%,18,-1,10µM*,2%,4%
CC(C)CC(=O)NC(=S)Nc1ccc(NC(=O)c2cccs2)cc1,.,13,0,5.2µM*,7%,-6%
CCOc1ccc(C(=O)NCC(=O)N2CCCCCCC2)cc1,?,.,.,?,-5%,.
N#Cc1ccc2nc3c(nc2c1)CCCC3,4%,3,0,?,0%,6%
CC1CCN(c2nc3ccc(C(=O)N4CCN(Cc5ccccc5)CC4)cc3s2)CC1,.,85*,52*,-17%,-1%,0%
CN1CCN(/N=C/c2nc(-c3ccc(Cl)cc3)n3ccccc23)CC1,78%,39*,32*,95%,0%,?
COC(=O)c1cnn(-c2ccccc2)c1N,23%,33,10,4%,-2%,10%
CN1CCN(C2=Cc3ccc(Cl)cc3Sc3ccc(F)cc32)CC1,13µM*,-7,-5,12µM*,-21%,-6%
Nc1nnc(-c2ccc(Cl)c(Cl)c2)s1,24%,21,25*,4%,-5%,.
Cn1c(SCC(=O)N2CCCC2)nnc1-c1cnccn1,14%,-2,5,59%,1%,6%
c1ccc(OCc2nc3ccccc3s2)cc1,338%,68*,61*,-23%,0%,-11%
O=C(CCSCc1ccccc1F)NCCc1ccccc1,26%,21,17*,?,0%,.
Cc1nn2c(c1-c1ccc(Cl)cc1)N=C(c1ccco1)CC2c1ccccc1 (centres undefined),?,16,8,17µM*,-14%,6%
CCc1ccc(NC(=O)N2CCCCCC2)cc1,106%,87*,49*,51%,-6%,0%
Cc1cccc(N2CCN(C(=O)c3ccc4nc(N5CCCCC5)sc4c3)CC2)c1C,?,31,3,?,1%,5%
O=S(=O)(CCc1nc2ccccc2s1)c1ccc(Cl)cc1,.,-11,-2,-29%,0%,4%
COc1cc(OC)cc(C(=O)N[C@H](C(=O)OCC(=O)Nc2ccc3c(c2)OCO3)C(C)C)c1,.,.,.,.,-6%,.
COCCCNC(=S)N(CCCO)Cc1cc2cc3c(cc2[nH]c1=O)OCO3,?,-13,3,-7%,-5%,6%
Cc1ccc(NC(=S)NC(=O)c2ccc(Br)o2)c(C)c1,30%,61*,29*,13µM*,0%,4%
Cc1ccc(S(=O)(=O)NCC(=O)OCc2ccccc2Br)cc1,40%,-18,-1,9.3µM*,-2%,-61%
SMILES,Pf growth 48h,Shiga inhibitor,Cycloheximide cs,Pf growth 96h,SARS PLP yeast,NS1 inh
Cn1c(=O)n(CCCO)c(=O)c2c1nc1n2CCCN1Cc1ccccc1,-12%,-2,-1,-23%,0%,-10%
Cc1ccc(CN2CC(=O)N3[C@H]4c5cc(Cl)ccc5OC[C@@H]4[C@H](c4ccccc4)[C@]3(C)C2=O)cc1,6.6µM*,.,.,8.3µM*,-10%,.
CCNc1nc(-c2ccc(Cl)cc2)cs1,272%,81*,52*,.,1%,-15%
O=C(CC1SC(N2CCCC2)=NC1=O)Nc1ccc(C(=O)NCCOc2ccccc2F)cc1 (centres undefined),6%,.,.,?,-3%,.
Cc1ccc(-c2nnc(-c3cc(C)on3)o2)cc1,188%,59*,39*,239%,1%,-6%
O=C(Nc1nccs1)c1ccc(-c2ccc([N+](=O)[O-])cc2)o1,-13%,120*,26*,-14%,-1%,5%
CCOc1cc(/C=N/N=C(N)N)ccc1OCc1ccc(Cl)cc1,1.5µM*,-23,-12,?,14%,5%
COc1ccc(CCNC(=O)Cc2cccs2)cc1,-17%,20,9,70%,0%,4%
Cc1c(C(=O)C(=O)N2CCCc3ccccc32)c2ccccc2n1C,-20%,-3,9,?,18%,0%
CCC(C)(C)n1nnnc1C(c1ccc(C)cc1)N1CCN(Cc2cccnc2)CC1 (centres undefined),13µM*,-19,-7,-4%[5.75 µM],6%,1%
NC(=O)c1cc(-c2ccccc2)nc2ccc(Br)cc12,7%,35,-3,6%,1%,4%
O=C(CN1CCN(Cc2ccccc2)CC1)Nc1ccc(Br)cc1,6%,2,-3,18%,0%,-5%
COc1cccc(C2Nc3ccc4ccccc4c3C3=C2C(=O)CCC3)c1O (centres undefined),?,-4,7,35%,3%,1%
COc1ccc(C(=O)CCC(=O)NCCc2c[nH]c3ccccc23)cc1OC,?,-12,-1,?,0%,?
COc1ccc(C(=O)C[n+]2cccc(C)c2)cc1,-12%,35,8,-25%,5%,4%
COc1ccc(C(=O)NNC(=S)NC(=O)c2cccs2)cc1,-29%,-6,-2,56%,-38%,-89%
Brc1c(CSc2nncn2-c2ccccc2)nc2ncccn12,-10%,-13,14,-19%,14%,18%
COc1cccc(S(=O)(=O)NCc2ccc(C(=O)N3CCN(c4ccccc4)CC3)cc2)c1,5%,33,17,?,2%,7%
Nc1c(N(CCC2=CCCCC2)C(=O)Cc2ccc(F)cc2)c(=O)[nH]c(=O)n1Cc1ccccc1,9.3µM*,.,.,?,-1%,.
CSc1nsc(SCC(=O)Nc2ccccc2)n1,46%,34,40*,24%,-27%,-9%
COc1ccccc1-c1oc2ccccc2c1C#CC1(N)CCCCC1,8.3µM*,.,.,3.3µM*,-1%,.
CCC(c1nnnn1C(C)(C)C)N1CCN(c2cc(Cl)ccc2C)CC1 (centres undefined),?,-12,-4,0.15µM*,-5%,-59%
